{"source": "PubChem BioAssay (NCATS)", "note": "Records with an inconclusive call do not appear. A call without a number means that no potency is given here. Active and inactive are the calls of the source. Calls follow the shape of the dose curve; as a rule, active = well fitted inhibition curve with a large enough effect; inconclusive = small, poorly fitted or top-dose-only effect; inactive = flat fitted curve, though single readings scatter. Potency is read from the fitted curve at half-maximal effect."}
{"target": "Ubiquitin carboxyl-terminal hydrolase 1 (Homo sapiens) (UniProt O94782)", "sequence (O94782 whole entry, looked up)": "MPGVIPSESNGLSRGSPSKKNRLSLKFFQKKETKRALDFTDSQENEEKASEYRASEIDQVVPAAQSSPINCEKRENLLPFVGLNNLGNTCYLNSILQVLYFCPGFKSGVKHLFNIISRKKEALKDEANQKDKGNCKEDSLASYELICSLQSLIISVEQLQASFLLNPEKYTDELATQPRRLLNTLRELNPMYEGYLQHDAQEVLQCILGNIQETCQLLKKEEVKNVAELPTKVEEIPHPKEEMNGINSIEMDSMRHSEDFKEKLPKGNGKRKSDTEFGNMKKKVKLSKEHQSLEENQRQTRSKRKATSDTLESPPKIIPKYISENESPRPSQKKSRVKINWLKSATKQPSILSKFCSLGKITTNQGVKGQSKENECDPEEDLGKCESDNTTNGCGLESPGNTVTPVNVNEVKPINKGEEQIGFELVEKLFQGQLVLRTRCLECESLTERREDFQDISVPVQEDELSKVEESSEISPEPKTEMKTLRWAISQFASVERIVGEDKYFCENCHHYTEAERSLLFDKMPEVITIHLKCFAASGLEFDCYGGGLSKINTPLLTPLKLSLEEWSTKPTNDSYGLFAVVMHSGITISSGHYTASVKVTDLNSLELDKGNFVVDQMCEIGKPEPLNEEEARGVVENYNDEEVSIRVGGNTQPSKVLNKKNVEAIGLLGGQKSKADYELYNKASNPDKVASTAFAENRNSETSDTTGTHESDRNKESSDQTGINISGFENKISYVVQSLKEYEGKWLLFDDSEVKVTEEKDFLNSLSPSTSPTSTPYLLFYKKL", "experiment": "Inhibitors of USP1/UAF1: Pilot qHTS (AID 504865); also: nearly all actives have a fitted effect of over 35% in size", "details": "purified USP1/UAF1, Ub-rhodamine cleavage fluorescence; series mostly up to 114 µM", "in_short": "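Enzyme-free wells gave the negative control, while test wells held 1nM USP1/UAF1 preincubated with compound for 15 min at room temperature. Ub-Rho at 150nM final started the reaction, and fluorescence at 480/540 nm was recorded kinetically.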"}
{"molecule": "CCOC(=O)[C@H](CCc1ccccc1)N[C@@H](C)C(=O)N1C(=O)N(C)C[C@H]1C(=O)O", "Potency": "inactive"}
{"molecule": "NC(=O)NC(=O)Cc1ccccc1", "Potency": "inactive"}
{"molecule": "O=C(O)c1ccccc1O", "Potency": "inactive"}
{"molecule": "CCCCc1ncc(/C=C(\\Cc2cccs2)C(=O)O)n1Cc1ccc(C(=O)O)cc1", "Potency": "inactive"}
{"molecule": "OCC(O)CN1CCN(c2ccccc2)CC1", "note": "(configuration not stated)", "Potency": "inactive"}
{"molecule": "Cc1ccc(C(C)C)cc2c(C)ccc1-2", "Potency": "inactive"}
{"molecule": "Oc1cccc(O)c1", "Potency": "inactive"}
{"molecule": "CCCCC(CC)COC(=O)c1ccccc1O", "note": "(configuration not stated)", "Potency": "inactive"}
{"molecule": "CCCCCCCCCCCCCCCCCCOCC(O)CO", "note": "(configuration not stated)", "Potency": "inactive"}
{"molecule": "O=C(O)CN1C(=O)c2cccc3cccc(c23)C1=O", "Potency": "inactive"}
{"molecule": "CC12CCC(CC1)C(C)(C)O2", "Potency": "inactive"}
{"molecule": "COc1cc(C)c(Cc2cnc(N)nc2N)cc1OC", "Potency": "inactive"}
{"molecule": "O=C(Oc1ccccc1C(=O)O)c1ccccc1O", "Potency": "inactive"}
{"molecule": "CN(C)CCN(Cc1ccccc1)c1ccccn1", "Potency": "inactive"}
{"molecule": "CCCCCCCCCCCCOS(=O)(=O)O", "Potency": "79.4 µM (active)"}
{"molecule": "CCCCOC(=O)c1ccc(O)cc1", "Potency": "inactive"}
{"molecule": "COc1cc(C(=O)N2CCOCC2)cc(OC)c1OC", "Potency": "inactive"}
{"molecule": "COc1ccccc1O", "Potency": "inactive"}
{"molecule": "C[C@@H]1CN(c2c(F)c(F)c3c(=O)c(C(=O)O)cn(C4CC4)c3c2F)C[C@H](C)N1", "Potency": "inactive"}
{"molecule": "Nc1ccc(S(=O)(=O)Nc2nccs2)cc1", "Potency": "inactive"}
{"molecule": "CC(=O)CCC(=O)O", "Potency": "inactive"}
{"molecule": "O=c1cc(CO)occ1O", "Potency": "inactive"}
{"molecule": "CC(C)(C)C(=O)C(Oc1ccc(Cl)cc1)n1ccnc1", "note": "(configuration not stated)", "Potency": "inactive"}
{"molecule": "CC(=O)NC(Cc1ccccc1)C(=O)O", "note": "(configuration not stated)", "Potency": "inactive"}
{"molecule": "O=Cc1ccccc1C=O", "Potency": "50.1 µM (active)"}
{"molecule": "Cc1c(Cl)cccc1Nc1ccccc1C(=O)O", "Potency": "inactive"}
{"molecule": "[O-][n+]1cccc(CO)c1", "Potency": "inactive"}
{"molecule": "CCOC(=O)c1ccc(O)cc1", "Potency": "inactive"}
{"molecule": "CCCCN(CCCC)CC(O)c1cc(Cl)cc2c1-c1ccc(Cl)cc1/C2=C/c1ccc(Cl)cc1", "note": "(configuration not stated)", "Potency": "inactive"}
{"molecule": "NCCNCCNCCN", "Potency": "inactive"}
{"molecule": "Cc1cccc(Nc2cc(Cl)nc(SCC(=O)O)n2)c1C", "Potency": "inactive"}
{"molecule": "CN1CCOC(c2ccccc2)c2ccccc2C1", "note": "(configuration not stated)", "Potency": "inactive"}
{"molecule": "c1ccc(CN(CC2=NCCN2)c2ccccc2)cc1", "Potency": "inactive"}
{"molecule": "O=C(O)c1ccccn1", "Potency": "inactive"}
{"molecule": "CC(COc1ccccc1)NC(C)C(O)c1ccc(O)cc1", "note": "(configuration not stated)", "Potency": "inactive"}
{"molecule": "OC[C@H]1O[C@@H](O[C@@H]2[C@@H](CO)O[C@](O)(CO)[C@H]2O)[C@H](O)[C@@H](O)[C@H]1O", "Potency": "inactive"}
{"molecule": "CC1(C)[C@@H]2CC[C@@]1(C)C(=O)C2", "Potency": "inactive"}
